From the supplement of paper PMC11732987, “Enantioselective OTUD7B fragment discovery through chemoproteomics screening and high-throughput optimisation” (Communications Chemistry, 2025)

How the values were obtained:
Assay in all cases: log2 ratio of Biotin-Ahx-Ub-VS probe labelling (fragment/DMSO); higher = less target engagement (more negative = stronger competition), active = hit call of the paper (q ≤ 0.05, log2 ratio ≤ -1)
Settings in all cases: compound concentration: 200 uM; treatment time: 3 h
USP34 = USP34 (UniProt Q70CQ2)
Outline: (§1)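 Each value is an average log2 ratio of fragment to vehicle, tested by unpaired t-test. The underlying Spectronaut label-free quantities were global-median-normalised, and only proteins with ≥2 unique peptides were included. Triplicate HEK293T lysate samples (495 µg) were exposed to fragment at 200 µM or vehicle for 3 h, then to Biotin-Ahx-Ub-VS at 0.5 µM final for 1 h, before NeutrAvidin enrichment of labelled DUBs, LysC and trypsin digestion, and diaPASEF LC-MS/MS.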

USP36 = molecular target: T1, USP36 (UniProt Q9P275)
T1 sequence (whole entry): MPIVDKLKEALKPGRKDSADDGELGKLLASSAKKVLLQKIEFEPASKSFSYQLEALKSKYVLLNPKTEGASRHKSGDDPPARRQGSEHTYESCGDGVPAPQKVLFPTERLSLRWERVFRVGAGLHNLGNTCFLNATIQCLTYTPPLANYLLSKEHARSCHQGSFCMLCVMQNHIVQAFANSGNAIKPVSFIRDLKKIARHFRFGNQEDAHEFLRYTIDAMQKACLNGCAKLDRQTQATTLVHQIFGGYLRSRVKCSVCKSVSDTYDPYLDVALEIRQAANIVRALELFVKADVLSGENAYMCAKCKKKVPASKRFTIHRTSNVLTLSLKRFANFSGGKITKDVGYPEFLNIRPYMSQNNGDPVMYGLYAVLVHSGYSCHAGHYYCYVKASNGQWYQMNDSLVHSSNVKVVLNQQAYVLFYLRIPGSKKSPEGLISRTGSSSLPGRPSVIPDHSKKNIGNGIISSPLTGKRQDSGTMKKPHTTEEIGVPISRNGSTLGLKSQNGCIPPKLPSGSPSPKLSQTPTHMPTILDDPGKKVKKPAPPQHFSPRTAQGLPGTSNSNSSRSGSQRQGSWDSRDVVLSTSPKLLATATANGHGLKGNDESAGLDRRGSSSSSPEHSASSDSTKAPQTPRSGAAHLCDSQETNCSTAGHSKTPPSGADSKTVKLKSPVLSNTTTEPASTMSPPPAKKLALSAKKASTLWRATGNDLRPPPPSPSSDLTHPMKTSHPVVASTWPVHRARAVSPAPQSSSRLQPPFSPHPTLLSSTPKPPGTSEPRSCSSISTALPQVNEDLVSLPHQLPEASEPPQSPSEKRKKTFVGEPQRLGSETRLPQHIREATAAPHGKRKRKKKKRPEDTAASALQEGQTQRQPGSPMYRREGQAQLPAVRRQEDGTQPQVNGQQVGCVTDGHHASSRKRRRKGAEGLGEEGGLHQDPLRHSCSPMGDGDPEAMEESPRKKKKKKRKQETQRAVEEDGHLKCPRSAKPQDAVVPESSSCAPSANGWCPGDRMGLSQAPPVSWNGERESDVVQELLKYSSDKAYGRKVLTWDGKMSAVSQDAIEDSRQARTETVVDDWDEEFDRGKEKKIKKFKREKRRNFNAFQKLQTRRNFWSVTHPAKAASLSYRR
Outline: as §1

USP38 = molecular target: T2, USP38 (UniProt Q8NB14)
T2 sequence (whole entry): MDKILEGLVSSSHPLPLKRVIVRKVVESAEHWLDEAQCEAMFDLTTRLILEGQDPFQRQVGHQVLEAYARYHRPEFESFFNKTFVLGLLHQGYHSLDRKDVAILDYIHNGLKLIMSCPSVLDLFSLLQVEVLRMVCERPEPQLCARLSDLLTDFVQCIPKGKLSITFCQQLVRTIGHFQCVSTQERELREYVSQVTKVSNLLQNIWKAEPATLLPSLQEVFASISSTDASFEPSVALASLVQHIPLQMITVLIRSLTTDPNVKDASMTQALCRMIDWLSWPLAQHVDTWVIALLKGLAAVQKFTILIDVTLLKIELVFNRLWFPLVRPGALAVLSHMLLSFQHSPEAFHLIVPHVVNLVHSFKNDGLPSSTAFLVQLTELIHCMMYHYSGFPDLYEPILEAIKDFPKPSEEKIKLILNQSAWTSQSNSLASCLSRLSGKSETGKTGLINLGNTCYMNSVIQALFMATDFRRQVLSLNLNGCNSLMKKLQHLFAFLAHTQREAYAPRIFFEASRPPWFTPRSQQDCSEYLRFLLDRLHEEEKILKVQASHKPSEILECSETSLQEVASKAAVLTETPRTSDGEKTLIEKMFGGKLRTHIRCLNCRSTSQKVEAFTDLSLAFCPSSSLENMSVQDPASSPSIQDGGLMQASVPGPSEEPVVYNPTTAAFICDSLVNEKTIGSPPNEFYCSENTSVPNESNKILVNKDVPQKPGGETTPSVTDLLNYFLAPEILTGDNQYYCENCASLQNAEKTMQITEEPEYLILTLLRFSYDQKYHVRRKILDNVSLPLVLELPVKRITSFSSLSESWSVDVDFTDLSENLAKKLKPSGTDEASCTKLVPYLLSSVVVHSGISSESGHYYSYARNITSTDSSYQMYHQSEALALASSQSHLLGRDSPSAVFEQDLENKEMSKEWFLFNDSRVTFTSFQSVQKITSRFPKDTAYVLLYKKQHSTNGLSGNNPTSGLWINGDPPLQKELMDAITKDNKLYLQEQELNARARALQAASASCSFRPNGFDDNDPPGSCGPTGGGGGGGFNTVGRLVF
Outline: as §1

USP39 = molecular target: T3, USP39 (UniProt Q53GS9)
T3 sequence (whole entry): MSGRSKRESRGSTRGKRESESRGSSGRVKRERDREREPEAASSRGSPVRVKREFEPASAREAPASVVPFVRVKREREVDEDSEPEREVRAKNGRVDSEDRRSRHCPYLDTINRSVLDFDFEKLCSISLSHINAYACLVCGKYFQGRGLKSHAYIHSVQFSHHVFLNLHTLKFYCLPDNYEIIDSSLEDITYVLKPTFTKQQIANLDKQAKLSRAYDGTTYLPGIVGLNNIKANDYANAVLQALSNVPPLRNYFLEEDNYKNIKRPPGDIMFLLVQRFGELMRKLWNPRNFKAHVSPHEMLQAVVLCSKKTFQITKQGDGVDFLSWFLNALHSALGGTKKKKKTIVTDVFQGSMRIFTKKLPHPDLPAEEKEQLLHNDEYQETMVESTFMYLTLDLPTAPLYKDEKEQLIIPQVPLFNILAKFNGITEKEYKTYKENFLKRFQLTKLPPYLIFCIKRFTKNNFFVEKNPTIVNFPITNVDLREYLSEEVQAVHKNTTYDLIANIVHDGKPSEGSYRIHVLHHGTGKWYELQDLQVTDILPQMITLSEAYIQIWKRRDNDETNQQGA
Outline: as §1

USP4 = molecular target: T4, USP4 (UniProt Q13107)
T4 sequence (whole entry): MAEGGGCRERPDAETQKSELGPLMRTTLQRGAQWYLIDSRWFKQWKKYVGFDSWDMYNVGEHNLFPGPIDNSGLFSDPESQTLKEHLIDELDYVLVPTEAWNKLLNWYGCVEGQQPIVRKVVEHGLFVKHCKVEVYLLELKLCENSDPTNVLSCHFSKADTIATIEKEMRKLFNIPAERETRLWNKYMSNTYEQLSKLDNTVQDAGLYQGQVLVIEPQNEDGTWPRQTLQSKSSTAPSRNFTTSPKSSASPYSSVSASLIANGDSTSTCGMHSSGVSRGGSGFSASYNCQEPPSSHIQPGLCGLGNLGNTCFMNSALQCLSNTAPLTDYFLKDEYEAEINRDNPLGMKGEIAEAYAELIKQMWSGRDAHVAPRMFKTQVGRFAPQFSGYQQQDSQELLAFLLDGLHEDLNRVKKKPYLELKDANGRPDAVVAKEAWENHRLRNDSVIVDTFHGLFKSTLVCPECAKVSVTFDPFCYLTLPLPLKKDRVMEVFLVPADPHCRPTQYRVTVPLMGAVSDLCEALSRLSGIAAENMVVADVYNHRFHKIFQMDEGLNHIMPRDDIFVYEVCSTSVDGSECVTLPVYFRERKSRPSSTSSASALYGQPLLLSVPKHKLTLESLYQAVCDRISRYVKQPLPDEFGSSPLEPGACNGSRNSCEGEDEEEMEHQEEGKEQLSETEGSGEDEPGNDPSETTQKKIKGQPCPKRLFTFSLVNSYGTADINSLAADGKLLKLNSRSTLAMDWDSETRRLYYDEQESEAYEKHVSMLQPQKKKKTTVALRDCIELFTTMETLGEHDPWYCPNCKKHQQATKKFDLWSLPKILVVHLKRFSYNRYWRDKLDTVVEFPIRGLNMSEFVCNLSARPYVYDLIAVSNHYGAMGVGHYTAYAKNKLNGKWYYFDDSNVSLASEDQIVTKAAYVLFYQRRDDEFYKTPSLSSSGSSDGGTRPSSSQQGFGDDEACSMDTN
Outline: as §1

Measured: log2 ratio of Biotin-Ahx-Ub-VS probe labelling

Chain of USP34 (Q70CQ2 whole entry, the tested form may be a part): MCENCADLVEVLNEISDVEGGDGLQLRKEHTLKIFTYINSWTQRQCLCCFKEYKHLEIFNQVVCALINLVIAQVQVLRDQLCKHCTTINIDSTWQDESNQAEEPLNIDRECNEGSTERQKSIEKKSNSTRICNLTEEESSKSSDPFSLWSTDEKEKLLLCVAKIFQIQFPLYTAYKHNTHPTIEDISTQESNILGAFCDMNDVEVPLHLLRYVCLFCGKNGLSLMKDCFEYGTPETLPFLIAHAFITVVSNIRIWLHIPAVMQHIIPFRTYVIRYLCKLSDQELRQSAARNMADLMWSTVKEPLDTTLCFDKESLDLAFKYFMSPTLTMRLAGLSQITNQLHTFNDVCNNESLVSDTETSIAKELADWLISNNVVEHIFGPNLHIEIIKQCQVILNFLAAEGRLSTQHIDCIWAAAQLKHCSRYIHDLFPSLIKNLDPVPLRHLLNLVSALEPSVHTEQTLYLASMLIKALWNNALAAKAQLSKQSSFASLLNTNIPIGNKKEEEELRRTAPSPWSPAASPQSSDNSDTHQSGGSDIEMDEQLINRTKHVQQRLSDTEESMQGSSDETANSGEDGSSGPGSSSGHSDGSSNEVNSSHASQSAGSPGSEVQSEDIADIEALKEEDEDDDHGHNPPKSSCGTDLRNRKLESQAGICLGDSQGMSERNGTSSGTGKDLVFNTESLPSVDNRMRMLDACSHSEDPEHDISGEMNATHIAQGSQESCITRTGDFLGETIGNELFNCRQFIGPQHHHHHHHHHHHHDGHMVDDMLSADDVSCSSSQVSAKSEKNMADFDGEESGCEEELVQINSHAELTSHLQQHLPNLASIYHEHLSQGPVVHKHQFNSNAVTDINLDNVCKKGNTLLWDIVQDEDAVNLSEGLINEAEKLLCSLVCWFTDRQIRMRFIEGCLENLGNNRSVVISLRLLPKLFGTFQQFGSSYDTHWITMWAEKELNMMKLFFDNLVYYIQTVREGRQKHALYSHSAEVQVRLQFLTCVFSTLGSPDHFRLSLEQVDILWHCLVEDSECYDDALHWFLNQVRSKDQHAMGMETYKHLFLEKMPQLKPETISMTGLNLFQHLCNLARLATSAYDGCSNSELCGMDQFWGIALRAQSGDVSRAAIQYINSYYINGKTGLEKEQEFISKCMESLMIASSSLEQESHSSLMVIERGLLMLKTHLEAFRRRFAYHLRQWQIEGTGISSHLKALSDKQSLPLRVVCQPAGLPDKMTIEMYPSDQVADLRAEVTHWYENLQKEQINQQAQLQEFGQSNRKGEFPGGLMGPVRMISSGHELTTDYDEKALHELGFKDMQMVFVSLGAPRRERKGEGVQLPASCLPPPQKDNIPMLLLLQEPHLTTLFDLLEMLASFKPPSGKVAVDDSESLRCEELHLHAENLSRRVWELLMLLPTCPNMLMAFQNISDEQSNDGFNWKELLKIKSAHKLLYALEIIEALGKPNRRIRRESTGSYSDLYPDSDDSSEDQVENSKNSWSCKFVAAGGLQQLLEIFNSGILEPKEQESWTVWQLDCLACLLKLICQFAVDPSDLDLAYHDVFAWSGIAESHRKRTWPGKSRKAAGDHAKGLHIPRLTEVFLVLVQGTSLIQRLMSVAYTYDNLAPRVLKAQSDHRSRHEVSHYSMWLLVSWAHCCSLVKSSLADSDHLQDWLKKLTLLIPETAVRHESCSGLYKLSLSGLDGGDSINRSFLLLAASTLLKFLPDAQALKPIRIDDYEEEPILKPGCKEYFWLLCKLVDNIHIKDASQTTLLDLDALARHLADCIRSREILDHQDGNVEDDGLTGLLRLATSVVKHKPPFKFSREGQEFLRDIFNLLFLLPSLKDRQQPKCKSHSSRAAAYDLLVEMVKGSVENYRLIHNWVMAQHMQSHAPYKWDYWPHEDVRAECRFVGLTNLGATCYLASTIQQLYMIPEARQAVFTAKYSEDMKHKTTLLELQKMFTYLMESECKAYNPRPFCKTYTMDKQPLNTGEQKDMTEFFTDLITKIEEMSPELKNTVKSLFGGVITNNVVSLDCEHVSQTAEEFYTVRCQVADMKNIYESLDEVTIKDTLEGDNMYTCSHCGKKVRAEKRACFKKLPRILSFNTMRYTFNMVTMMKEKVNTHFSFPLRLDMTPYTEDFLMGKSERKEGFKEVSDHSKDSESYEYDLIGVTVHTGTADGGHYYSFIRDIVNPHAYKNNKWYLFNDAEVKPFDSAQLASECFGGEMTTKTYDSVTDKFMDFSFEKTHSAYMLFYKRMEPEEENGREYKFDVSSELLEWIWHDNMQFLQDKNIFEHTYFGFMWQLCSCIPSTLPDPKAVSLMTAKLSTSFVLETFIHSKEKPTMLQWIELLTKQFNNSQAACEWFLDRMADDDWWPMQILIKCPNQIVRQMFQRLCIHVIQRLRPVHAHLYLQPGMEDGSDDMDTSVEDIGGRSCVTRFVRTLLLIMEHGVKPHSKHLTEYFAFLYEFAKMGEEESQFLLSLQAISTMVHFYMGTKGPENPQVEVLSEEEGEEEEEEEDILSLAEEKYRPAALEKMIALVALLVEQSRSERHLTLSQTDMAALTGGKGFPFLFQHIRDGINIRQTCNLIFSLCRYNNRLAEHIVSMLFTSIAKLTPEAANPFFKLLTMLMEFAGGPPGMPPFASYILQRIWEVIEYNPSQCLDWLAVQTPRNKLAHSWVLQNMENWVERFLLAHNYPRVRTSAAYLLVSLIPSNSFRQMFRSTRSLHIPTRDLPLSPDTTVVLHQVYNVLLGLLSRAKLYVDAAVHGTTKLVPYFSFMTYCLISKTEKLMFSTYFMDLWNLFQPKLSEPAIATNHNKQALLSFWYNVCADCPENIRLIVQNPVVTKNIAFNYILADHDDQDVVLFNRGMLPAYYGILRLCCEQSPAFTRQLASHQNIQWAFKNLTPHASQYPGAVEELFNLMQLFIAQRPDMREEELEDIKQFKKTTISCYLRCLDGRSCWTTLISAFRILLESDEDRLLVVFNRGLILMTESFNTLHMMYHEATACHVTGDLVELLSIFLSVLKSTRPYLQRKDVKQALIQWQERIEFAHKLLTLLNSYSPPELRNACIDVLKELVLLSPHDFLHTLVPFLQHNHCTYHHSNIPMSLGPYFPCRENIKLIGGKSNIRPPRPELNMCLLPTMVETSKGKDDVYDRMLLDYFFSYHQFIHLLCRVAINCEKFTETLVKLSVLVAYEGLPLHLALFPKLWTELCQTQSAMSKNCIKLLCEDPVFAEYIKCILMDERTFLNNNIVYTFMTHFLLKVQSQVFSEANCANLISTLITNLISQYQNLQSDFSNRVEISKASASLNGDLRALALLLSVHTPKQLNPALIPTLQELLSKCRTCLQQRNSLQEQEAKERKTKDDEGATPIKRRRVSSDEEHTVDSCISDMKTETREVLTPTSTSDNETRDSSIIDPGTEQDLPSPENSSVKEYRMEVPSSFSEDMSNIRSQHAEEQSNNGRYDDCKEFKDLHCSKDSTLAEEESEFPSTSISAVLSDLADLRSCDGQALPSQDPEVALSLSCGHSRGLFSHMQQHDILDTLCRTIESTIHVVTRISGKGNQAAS

O=C(CCl)NCCc1ccc2c(c1)OCCO2
inactive: USP34 -0.523 | USP36 -0.0707 | USP38 -0.0664 | USP39 -0.16 | USP4 -0.295
